Records with an inconclusive call do not appear. Activity calls are given as the source filed them.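 The calls were made as follows, unless noted: active = percent response above a set limit, the screen-wide mean plus 3 SD (cut at about 130% in these data); inactive = the rest.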
How the values were obtained:
[1] = yeast TOR pathway RPL19A-GFP modulators, primary screen, cell-based, S. cerevisiae, multiplex flow cytometry (AID 1862; in the data active = percent of DMSO control GFP below about 86%;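 also: lower values mimic rapamycin by blocking the RPL19A rise seen in DMSO cells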); settings: S. cerevisiae RPL19A-GFP strain, flow cytometry fluorescence, 3 h; at 10 µM; stronger effect = lower value
[2] = modulators of MEP2-GFP levels in yeast, primary screen, S. cerevisiae, multiplex flow cytometry (AID 1867;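 active = GFP response, as percent of the DMSO control, above the screen-wide mean plus 3 SD, about 139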;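 also: median GFP channel fluorescence of barcode-gated MEP2-GFP cells measured by flow cytometry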); settings: S. cerevisiae MEP2-GFP strain, 3 h, at 10 µM, stronger effect = higher value, 100% means same as DMSO wells
[3] = modulators of CIT2-GFP expression in yeast, primary screen, S. cerevisiae, GFP fusion, multiplex flow cytometry (AID 1870); settings: 3 h, at 10 µM, stronger effect = higher value;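 also: barcoded CIT2-GFP strain pooled with four other GFP strains with rapamycin as positive control; median GFP fluorescence per well over plate mean of DMSO wells so 100% = DMSO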
[4] = modulators of LAP4-GFP expression in yeast, primary screen, S. cerevisiae, multiplex flow cytometry (AID 1873;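 active = GFP signal, as percent of the solvent control, above the screen mean plus 3 SD, about 149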); settings: 3 h, at 10 µM, stronger effect = higher value
[5] = modulators of AGP1-GFP expression in yeast TOR pathway, primary screen, cell-based, multiplex flow cytometry, S. cerevisiae (AID 1887;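 active = GFP signal above the screen-wide mean plus 3 SD, that is over about 124.5% of the solvent control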;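 also: AGP1-GFP fusion strain of S. cerevisiae within a five-strain barcoded multiplex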); settings: 3 h, at 10 µM, stronger effect = higher value
[6] = inhibitors of CD8+ T cell-vesicle binding, pilot screen, LFA-1/ICAM-1 modulator project, MLPCN validation set, flow cytometry (AID 2523;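 active = response below a set limit, under 55% cells CD8-positive and vesicle-bound, and CD8 cells' 90th-percentile brightness under 279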;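 as to vesicle binding response: mean PE anti-B7-1 fluorescence of CD8+ cells relative to row control; 100% = QL9-loaded vesicles with DMSO vehicle in the same plate row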); settings: 2C mouse CD8+ T cells, at 7 µM, stronger effect = lower value; double positive events: measured here: CD8+/vesicle+ event percentage
[7] = target: Integrin beta-1 (Homo sapiens) + Integrin alpha-4 (Homo sapiens) (UniProt P13612+P05556); test: inhibition of HUTS-21 binding to VLA-4, pilot screen, VLA-4 allosteric modulator project, U937 cells, HUTS-21 mAb, flow cytometry, validation set (AID 2674;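 active = inhibition above 50%, about 3 SD of the validation set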;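 also: antibody binding induced by the VLA-4 ligand LDV present at three times its Kd; 0% = LDV ligand with antibody and no compound and 100% = antibody without LDV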); settings: HUTS-21 LIBS mAb binding, at 6.7 µM, stronger effect = higher value, binding induced by LDV ligand
Integrin beta-1 (Homo sapiens) + Integrin alpha-4 (Homo sapiens), sequence (P05556 whole entry, looked up): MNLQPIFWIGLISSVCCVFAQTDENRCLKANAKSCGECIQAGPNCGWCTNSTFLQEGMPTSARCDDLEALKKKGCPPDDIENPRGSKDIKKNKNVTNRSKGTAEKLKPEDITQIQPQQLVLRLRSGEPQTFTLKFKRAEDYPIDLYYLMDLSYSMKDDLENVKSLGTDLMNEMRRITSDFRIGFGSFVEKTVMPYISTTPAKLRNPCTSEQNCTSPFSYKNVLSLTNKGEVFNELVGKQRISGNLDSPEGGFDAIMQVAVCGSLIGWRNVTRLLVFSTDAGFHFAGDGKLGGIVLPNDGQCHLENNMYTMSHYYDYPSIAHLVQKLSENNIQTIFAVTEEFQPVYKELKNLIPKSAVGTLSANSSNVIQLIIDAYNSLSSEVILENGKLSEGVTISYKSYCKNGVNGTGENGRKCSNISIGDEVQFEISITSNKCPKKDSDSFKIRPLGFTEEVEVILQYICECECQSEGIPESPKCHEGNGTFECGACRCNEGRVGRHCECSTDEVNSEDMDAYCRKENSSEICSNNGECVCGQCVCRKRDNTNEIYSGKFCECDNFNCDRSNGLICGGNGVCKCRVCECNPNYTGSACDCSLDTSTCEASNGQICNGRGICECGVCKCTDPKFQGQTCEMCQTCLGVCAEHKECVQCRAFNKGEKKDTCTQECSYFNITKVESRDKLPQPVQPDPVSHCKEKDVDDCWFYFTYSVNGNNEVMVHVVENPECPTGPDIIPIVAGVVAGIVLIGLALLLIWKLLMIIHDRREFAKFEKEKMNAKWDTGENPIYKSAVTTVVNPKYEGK
Integrin beta-1 (Homo sapiens) + Integrin alpha-4 (Homo sapiens), sequence (P13612 whole entry, looked up): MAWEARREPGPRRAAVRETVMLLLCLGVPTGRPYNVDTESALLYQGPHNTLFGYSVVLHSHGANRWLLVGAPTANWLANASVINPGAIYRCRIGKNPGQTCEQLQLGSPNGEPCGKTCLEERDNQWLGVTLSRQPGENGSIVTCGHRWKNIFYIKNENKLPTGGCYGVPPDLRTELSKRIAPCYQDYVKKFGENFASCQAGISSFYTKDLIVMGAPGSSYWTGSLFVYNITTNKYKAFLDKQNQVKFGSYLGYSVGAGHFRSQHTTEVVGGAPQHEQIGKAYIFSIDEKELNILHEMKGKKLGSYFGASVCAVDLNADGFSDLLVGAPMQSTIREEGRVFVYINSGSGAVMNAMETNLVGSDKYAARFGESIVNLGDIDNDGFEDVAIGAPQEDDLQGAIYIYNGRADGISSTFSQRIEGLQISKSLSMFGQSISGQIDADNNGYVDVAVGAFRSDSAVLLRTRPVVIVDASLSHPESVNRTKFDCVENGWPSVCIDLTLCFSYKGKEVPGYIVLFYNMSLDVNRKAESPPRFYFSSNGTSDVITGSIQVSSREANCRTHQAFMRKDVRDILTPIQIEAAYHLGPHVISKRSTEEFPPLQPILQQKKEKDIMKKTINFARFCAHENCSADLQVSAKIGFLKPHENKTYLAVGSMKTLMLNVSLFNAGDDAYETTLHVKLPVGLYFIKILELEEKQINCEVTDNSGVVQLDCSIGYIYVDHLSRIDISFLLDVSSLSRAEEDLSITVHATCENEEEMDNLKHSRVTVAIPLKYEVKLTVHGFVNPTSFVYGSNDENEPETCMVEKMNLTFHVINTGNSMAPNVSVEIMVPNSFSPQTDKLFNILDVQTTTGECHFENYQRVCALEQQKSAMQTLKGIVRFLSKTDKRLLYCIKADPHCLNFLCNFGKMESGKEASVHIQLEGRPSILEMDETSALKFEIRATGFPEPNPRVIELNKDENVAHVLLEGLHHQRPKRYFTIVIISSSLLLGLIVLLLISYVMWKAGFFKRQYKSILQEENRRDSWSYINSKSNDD

[8] = superoxide lowering in aged yeast cells, pilot screen, validation compound set (AID 2706;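 active = superoxide response below 65% of plate, a cut near 3 SD across the whole screen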;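 also: yeast exposed to compound for one week at 30 degrees C before staining; 100% = mean of all compound wells on the same plate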); settings: S. cerevisiae aging, superoxide DHE fluorescence; at 10 µM; stronger effect = lower value
[9] = target: Beta-adrenergic receptor kinase 1 (Homo sapiens) (UniProt P25098); test: GRK2 binders displacing RNA aptamer, biochemical, validation, human GRK2, bead flow cytometry (AID 488806;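 active = aptamer binding inhibition above 30%, about 3 SD of noise from non-fluorescent compounds; inactive = inhibition at or below 30%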); settings: bead-bound GRK2, FAM-aptamer displacement, at 10 µM, stronger effect = higher value
Beta-adrenergic receptor kinase 1 (Homo sapiens), sequence (P25098 whole entry, looked up): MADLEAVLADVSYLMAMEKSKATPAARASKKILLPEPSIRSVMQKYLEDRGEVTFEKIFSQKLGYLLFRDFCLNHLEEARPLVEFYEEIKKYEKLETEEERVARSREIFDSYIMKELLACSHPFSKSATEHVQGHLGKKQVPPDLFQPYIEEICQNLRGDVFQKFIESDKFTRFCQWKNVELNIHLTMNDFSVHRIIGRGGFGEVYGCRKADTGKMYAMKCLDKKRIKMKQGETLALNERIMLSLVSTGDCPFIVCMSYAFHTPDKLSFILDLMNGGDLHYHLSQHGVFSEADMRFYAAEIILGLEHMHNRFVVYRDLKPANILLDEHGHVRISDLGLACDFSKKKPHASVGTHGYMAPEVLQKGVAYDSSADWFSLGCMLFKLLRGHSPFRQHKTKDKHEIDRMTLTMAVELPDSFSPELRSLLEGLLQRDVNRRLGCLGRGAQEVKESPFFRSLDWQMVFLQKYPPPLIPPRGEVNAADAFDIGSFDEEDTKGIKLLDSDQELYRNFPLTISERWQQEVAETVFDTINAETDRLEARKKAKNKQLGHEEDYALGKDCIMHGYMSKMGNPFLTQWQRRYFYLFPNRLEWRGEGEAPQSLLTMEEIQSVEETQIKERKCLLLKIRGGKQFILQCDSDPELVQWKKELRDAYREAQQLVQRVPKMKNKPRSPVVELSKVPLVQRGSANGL

[10] = target: Beta-2 adrenergic receptor (Homo sapiens) (UniProt P07550); test: beta2AR agonists driving receptor internalization, pilot screen, cell-based, FAP fluorogen, flow cytometry, validation set (AID 504459;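 active = percent response above 42, roughly 3 SD of non-fluorescent test compounds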;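 also: agonist-driven loss of surface beta2AR via internalization measured by FAP dye flow cytometry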); settings: Am2.2-beta2AR cells, FAP surface receptor flow cytometry; at 10 µM; stronger effect = higher value
Beta-2 adrenergic receptor (Homo sapiens), sequence (P07550 whole entry, looked up): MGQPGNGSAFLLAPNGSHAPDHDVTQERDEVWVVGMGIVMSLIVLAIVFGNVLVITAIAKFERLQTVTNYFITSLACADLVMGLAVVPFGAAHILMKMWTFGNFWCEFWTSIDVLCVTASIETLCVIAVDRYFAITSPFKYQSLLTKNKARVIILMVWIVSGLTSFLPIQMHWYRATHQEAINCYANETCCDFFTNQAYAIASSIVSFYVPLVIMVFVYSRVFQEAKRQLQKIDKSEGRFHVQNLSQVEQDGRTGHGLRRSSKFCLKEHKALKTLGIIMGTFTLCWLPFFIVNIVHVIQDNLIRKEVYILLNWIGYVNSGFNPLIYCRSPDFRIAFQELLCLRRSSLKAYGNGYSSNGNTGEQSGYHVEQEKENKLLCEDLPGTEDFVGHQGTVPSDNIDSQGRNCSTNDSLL

[11] = target: AP-2 complex subunit beta (Homo sapiens) (UniProt P63010); test: inhibitors of arrestin peptide binding to AP2, pilot screen, biochemical, validation set, GST-AP2 beads, flow cytometry (AID 504541;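 active = inhibition above 54%, about 3 SD of non-fluorescent compounds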;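 also: AP2 carries R879A mutation and is captured from E. coli lysate; bead-bound FITC arrestin peptide fluorescence measuring arrestin peptide binding to AP2; 0% = DMSO wells and 100% = excess unlabeled arrestin peptide control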); settings: FITC arrestin peptide, at 10 µM, stronger effect = higher value, AP2 beta2 appendage fragment, R879A mutant
AP-2 complex subunit beta (Homo sapiens), sequence (P63010 whole entry, looked up, the tested form may be a part, one chain of several): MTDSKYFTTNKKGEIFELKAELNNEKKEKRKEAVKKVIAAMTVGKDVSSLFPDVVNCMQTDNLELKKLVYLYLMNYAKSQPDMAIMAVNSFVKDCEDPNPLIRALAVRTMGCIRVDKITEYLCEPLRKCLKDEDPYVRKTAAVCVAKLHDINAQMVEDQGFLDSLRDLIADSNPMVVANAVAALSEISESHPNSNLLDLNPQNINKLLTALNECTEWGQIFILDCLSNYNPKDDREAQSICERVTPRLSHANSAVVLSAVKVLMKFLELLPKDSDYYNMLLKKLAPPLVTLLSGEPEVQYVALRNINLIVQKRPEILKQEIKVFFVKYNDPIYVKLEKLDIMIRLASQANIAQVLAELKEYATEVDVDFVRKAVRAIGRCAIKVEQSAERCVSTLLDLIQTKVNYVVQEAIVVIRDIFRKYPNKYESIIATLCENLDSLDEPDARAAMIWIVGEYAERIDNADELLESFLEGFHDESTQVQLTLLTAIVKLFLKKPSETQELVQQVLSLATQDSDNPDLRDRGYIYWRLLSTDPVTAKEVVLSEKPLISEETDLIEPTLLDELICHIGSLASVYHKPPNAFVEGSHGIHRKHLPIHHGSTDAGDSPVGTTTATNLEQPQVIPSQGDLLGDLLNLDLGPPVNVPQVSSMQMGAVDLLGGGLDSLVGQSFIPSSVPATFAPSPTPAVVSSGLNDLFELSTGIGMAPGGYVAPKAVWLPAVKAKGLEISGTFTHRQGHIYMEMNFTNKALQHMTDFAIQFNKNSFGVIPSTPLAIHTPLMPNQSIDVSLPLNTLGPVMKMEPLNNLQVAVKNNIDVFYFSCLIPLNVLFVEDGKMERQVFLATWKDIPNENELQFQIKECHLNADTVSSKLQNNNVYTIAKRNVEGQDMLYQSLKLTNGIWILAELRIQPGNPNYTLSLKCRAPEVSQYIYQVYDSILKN

[12] = yeast V-ATPase proton transport modulators, S. cerevisiae, pHLuorin, HTS validation (AID 504600; in the data active = response above about 15%;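 also: plate controls were DMSO for no effect and reference compound for full effect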); settings: S. cerevisiae pHLuorin cytosolic pH, at 10 µM, stronger effect = higher value
[13] = tested on: anti-desmoglein-3 scFv antibody binding to human DSG3; test: inhibitors of anti-DSG3 scFv binding to DSG3, pilot screen, biochemical, validation compound set, bead-based, flow cytometry (AID 588368;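 active = binding below the plate cutoff, the plate median minus 3 SD, with a reading above zero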;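 also: signal is the median channel fluorescence of bead-bound GFP antibody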); settings: Protein G beads, DSG3-Fc, scFv-GFP binding, at 10 µM, stronger effect = lower value
[14] = inhibitors of fungal efflux pumps CDR1, CDR2, MDR1, pilot screen, validation compound set, multiplex, phenotypic (AID 588506;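 active = efflux inhibition above 0.42, the validation set average plus 4 SD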;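 also: Nile Red retained in cells so higher fluorescence means more efflux inhibition; 0 = negative control wells and 1 = enniatin B 25 µM full block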); settings: S. cerevisiae pump-expressing triplex, Nile Red efflux flow cytometry; at 10 µM; stronger effect = higher value; the pumps come from Candida albicans
[15] = target: ATP-binding cassette sub-family B member 6 (Homo sapiens) (UniProt Q9NP58); test: ABCB6 transporter inhibitors, pilot screen, K562-ABCB6 cells, flow cytometry, validation set (AID 588550;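 active = inhibition above the screen-wide mean plus 3 SD, about 51%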;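 also: 0% = DMSO wells and 100% = benzethonium chloride 70 µM positive control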); settings: K562-ABCB6 porphyrin accumulation, 1 h, at 10 µM, stronger effect = higher value
ATP-binding cassette sub-family B member 6 (Homo sapiens), sequence (Q9NP58 whole entry, looked up): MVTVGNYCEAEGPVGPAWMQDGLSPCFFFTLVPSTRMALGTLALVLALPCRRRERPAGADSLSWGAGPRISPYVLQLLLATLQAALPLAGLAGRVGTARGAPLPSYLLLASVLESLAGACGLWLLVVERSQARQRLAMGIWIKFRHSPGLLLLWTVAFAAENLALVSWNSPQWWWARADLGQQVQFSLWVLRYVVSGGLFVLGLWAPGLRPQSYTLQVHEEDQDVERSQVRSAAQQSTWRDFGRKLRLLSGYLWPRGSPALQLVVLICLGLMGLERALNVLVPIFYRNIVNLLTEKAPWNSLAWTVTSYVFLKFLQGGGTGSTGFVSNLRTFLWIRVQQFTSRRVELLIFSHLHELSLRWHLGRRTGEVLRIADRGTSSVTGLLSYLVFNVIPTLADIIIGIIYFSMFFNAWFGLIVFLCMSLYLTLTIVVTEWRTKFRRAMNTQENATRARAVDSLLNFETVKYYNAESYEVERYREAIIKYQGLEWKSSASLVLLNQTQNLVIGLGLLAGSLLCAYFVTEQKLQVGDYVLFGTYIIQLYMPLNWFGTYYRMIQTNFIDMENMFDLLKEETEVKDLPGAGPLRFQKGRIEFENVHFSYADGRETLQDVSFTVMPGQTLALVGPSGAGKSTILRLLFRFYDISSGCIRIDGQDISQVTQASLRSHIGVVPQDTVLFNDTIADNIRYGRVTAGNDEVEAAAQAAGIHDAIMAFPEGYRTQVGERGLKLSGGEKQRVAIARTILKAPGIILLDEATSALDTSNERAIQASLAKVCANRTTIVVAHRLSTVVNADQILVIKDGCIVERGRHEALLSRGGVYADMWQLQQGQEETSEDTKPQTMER

[16] = promoters of myeloid differentiation in arrested cells, primary screen, cell-based, GFP/MAC1 double positive, flow cytometry, validation set (AID 588685;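 active = differentiation response of at least 50%, scaled between solvent and reference control, from cells with both markers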;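 also: compound exposure lasts four days before antibody staining and flow analysis; 0% = DMSO wells and 100% = 5 µM fulvestrant positive control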); settings: ER-HoxA9 marrow cells, stronger effect = higher value, normalized: vehicle 0, fulvestrant 100

COc1ccc(NC(=O)N2CCCCC2c2cccnc2)cc1 (stereo not given)
inactive: percent of DMSO control GFP [1] 98.9% | GFP response vs DMSO [2] 105% | percent response of DMSO control [3] 99% | GFP response vs DMSO [4] 109% | GFP response, % of DMSO [5] 105% | vesicle binding response [6] 454% | inhibition [7] 7.4% | superoxide response (% of plate) [8] 116% | aptamer binding inhibition [9] 7% | response [10] -25.6% | inhibition [11] 0.21% | response [12] 3.03% | binding (% of control) [13] 103% | efflux inhibition (fraction of control) [14] 0 | inhibition [15] -2% | differentiation response [16] -18.8%
59.7%: double positive events [6]

CC(=O)Nc1ccc2[nH]c(C)c(CC=C(Cl)Cl)c(=O)c2c1
inactive: percent of DMSO control GFP [1] 105% | GFP response vs DMSO [2] 113% | percent response of DMSO control [3] 93.9% | GFP response vs DMSO [4] 87.3% | GFP response, % of DMSO [5] 94.8% | vesicle binding response [6] 146% | inhibition [7] 12.6% | superoxide response (% of plate) [8] 110% | aptamer binding inhibition [9] 4% | response [10] 5.01% | inhibition [11] -17.8% | response [12] 0.46% | binding (% of control) [13] 97.9% | efflux inhibition (fraction of control) [14] 0.14 | inhibition [15] 11% | differentiation response [16] -5.68%
61.1%: double positive events [6]

O=C(N/N=C\c1cc([N+](=O)[O-])ccc1N1CCOCC1)c1ccccn1
59.8%: double positive events [6]
inactive: percent of DMSO control GFP [1] 107% | GFP response vs DMSO [2] 102% | percent response of DMSO control [3] 107% | GFP response vs DMSO [4] 100% | GFP response, % of DMSO [5] 103% | vesicle binding response [6] 142% | inhibition [7] -7.79% | superoxide response (% of plate) [8] 104% | aptamer binding inhibition [9] -2% | response [10] -1.25% | inhibition [11] 1.39% | response [12] 4.27% | binding (% of control) [13] 102% | efflux inhibition (fraction of control) [14] 0.35 | inhibition [15] -1% | differentiation response [16] -11.9%

CC(C)OC(=O)C1C(=O)CC(C)(O)C(C(=O)OC(C)C)C1c1cccc(O)c1 (stereo not given)
inactive: percent of DMSO control GFP [1] 105% | GFP response vs DMSO [2] 99.7% | percent response of DMSO control [3] 105% | GFP response vs DMSO [4] 101% | GFP response, % of DMSO [5] 114% | vesicle binding response [6] 278% | inhibition [7] -18.5% | superoxide response (% of plate) [8] 85.3% | aptamer binding inhibition [9] -5% | response [10] 6.25% | inhibition [11] 29.4% | response [12] -3.54% | binding (% of control) [13] 99.8% | efflux inhibition (fraction of control) [14] -0.22 | inhibition [15] -13% | differentiation response [16] -11.9%
55.9%: double positive events [6]

COc1cc(CNCCc2c[nH]c3ccccc23)cc(Cl)c1OCC(N)=O
inactive: percent of DMSO control GFP [1] 107% | GFP response vs DMSO [2] 97.4% | percent response of DMSO control [3] 102% | GFP response vs DMSO [4] 94% | GFP response, % of DMSO [5] 97.2% | vesicle binding response [6] 340% | inhibition [7] -7.25% | superoxide response (% of plate) [8] 102% | aptamer binding inhibition [9] -6% | response [10] 14.8% | inhibition [11] -2.94% | response [12] 1.24% | binding (% of control) [13] 99.9% | efflux inhibition (fraction of control) [14] 0.3 | inhibition [15] 0% | differentiation response [16] -10.4%
66.2%: double positive events [6]

COc1cc(C2NCCc3c2[nH]c2ccccc32)ccc1OC(C)C (stereo not given)
inactive: percent of DMSO control GFP [1] 105% | GFP response vs DMSO [2] 103% | percent response of DMSO control [3] 106% | GFP response vs DMSO [4] 90.4% | GFP response, % of DMSO [5] 104% | vesicle binding response [6] 85.7% | inhibition [7] 5.61% | superoxide response (% of plate) [8] 95.7% | aptamer binding inhibition [9] 0% | response [10] 9.28% | inhibition [11] 1.29% | response [12] 0.8% | binding (% of control) [13] 104% | efflux inhibition (fraction of control) [14] 0.08 | inhibition [15] 9% | differentiation response [16] -10.4%
58.1%: double positive events [6]

Cc1ccc2nc(N=C(N)N)nc(C)c2c1
inactive: percent of DMSO control GFP [1] 111% | GFP response vs DMSO [2] 107% | percent response of DMSO control [3] 110% | GFP response vs DMSO [4] 114% | GFP response, % of DMSO [5] 118% | vesicle binding response [6] 124% | inhibition [7] -13.2% | superoxide response (% of plate) [8] 91.5% | aptamer binding inhibition [9] -1% | response [10] -5.11% | inhibition [11] 0.05% | response [12] 5.97% | binding (% of control) [13] 109% | efflux inhibition (fraction of control) [14] -0.02 | inhibition [15] 5% | differentiation response [16] -8.96%
58.7%: double positive events [6]

CC(C(=O)O)c1cccc(C(=O)c2ccccc2)c1 (stereo not given)
inactive: percent of DMSO control GFP [1] 102% | GFP response vs DMSO [2] 107% | percent response of DMSO control [3] 97.6% | GFP response vs DMSO [4] 110% | GFP response, % of DMSO [5] 107% | vesicle binding response [6] 145% | inhibition [7] 4.27% | superoxide response (% of plate) [8] 97.3% | aptamer binding inhibition [9] 4% | response [10] 6.64% | inhibition [11] -7.83% | response [12] -2.55% | binding (% of control) [13] 101% | efflux inhibition (fraction of control) [14] 0.36 | inhibition [15] 20% | differentiation response [16] -7.5%
67.3%: double positive events [6]

Cc1cnc(N)c2c(=O)oc3ccccc3c12
61.2%: double positive events [6]
inactive: percent of DMSO control GFP [1] 99.8% | GFP response vs DMSO [2] 100% | percent response of DMSO control [3] 105% | GFP response vs DMSO [4] 96.6% | GFP response, % of DMSO [5] 95.3% | vesicle binding response [6] 275% | inhibition [7] -8.75% | superoxide response (% of plate) [8] 98.8% | aptamer binding inhibition [9] 4% | response [10] -6.01% | inhibition [11] -2.59% | response [12] -3.82% | binding (% of control) [13] 97.1% | efflux inhibition (fraction of control) [14] -0.01 | inhibition [15] -2% | differentiation response [16] -6.6%

CN1C(=O)NC(c2ccc(O)cc2)C2=C1CN(c1cccc3ccccc13)C2=O (stereo not given)
inactive: percent of DMSO control GFP [1] 102% | GFP response vs DMSO [2] 107% | percent response of DMSO control [3] 106% | GFP response vs DMSO [4] 94% | GFP response, % of DMSO [5] 100% | vesicle binding response [6] 229% | inhibition [7] -1.49% | superoxide response (% of plate) [8] 94.5% | aptamer binding inhibition [9] 0% | response [10] -19.6% | inhibition [11] 3.73% | response [12] -0.13% | binding (% of control) [13] 99.8% | efflux inhibition (fraction of control) [14] -0.23 | inhibition [15] -6% | differentiation response [16] 7.09%
64%: double positive events [6]

From PubChem BioAssay
